Potency and outcome data for 23 compounds are collected here from PubChem BioAssay (NCATS).

Where “and” joins values, the source holds several entries; their conditions need not be identical. Equal values may be shown once. Values without a mark were called inactive. Results filed as inconclusive are left out. Calls of active or inactive are those of the source. Unless noted, the call rests on the fitted dose curve; in most records, active means well fitted curve in either direction with a large enough effect (not every such curve was filed as active); inconclusive means small, poorly fitted or top-dose-only effect, or another doubt; inactive means flat fitted curve, though single readings scatter. Peptide text beside a SMILES is read from it.

The target in assay [1] is Cytochrome P450 1A2 (Homo sapiens) (UniProt P05177). Briefly: p450-cyp1a2 (AID 410; calls by dose curve; further: potency means the concentration at half of the fitted maximal effect). A digest of the protocol:
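Luminescent readout of luciferin formed from Luciferin-ME by human CYP1A2; data normalized against complete inhibition by 57 uM furafylline. Enzyme 20nM, substrate 100uM at Km, 100mM KPO4 buffer, 60 min reaction at room temperature.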

For assay [2], the target named is Glucocorticoid receptor (Homo sapiens) (UniProt P04150). As to the kind of experiment: GR-GFP Redistribution (AID 450;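 active means compounds whose dose series gives a full or clear partial fitted curve of increased nuclear translocation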; further: potency means the concentration at half of the fitted maximal effect). The settings on record: U2OS GR-GFP nuclear translocation, laser cytometry, 2 h.
Assay [3] has the same target. Briefly: GR-EFC Redistribution (AID 451; calls by dose curve; further: potency means the concentration at half of the fitted maximal effect). To be noted: CHO-K1 GR-EFC translocation, beta-gal luminescence, 2 h. A digest of the protocol: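 Translocation of GR-ED fusion to nuclear EA restores b-gal, read by luminescence after 1 h room-temperature detection. Engineered CHO-K1 biosensor cells, 1,000/well, exposed 2 h at 37 C to titrations up to 46 uM final.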
Assay [4] deals with Mitogen-activated protein kinase 10 (Mus musculus) (UniProt Q61831). As to the kind of experiment: JNK3 AlphaScreen Assay (AID 530).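 Further: kinase came from lysate of stimulated human HepG2 cells; signal reports phosphorylation of biotinylated GST-cJun 1-79 at Ser73 with 10 µM ATP.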 A digest of the protocol: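 Compound titrations were preincubated 15 minutes at room temperature with substrate, antibody and pre-activated JNK3-containing HepG2 lysate. Reactions were started with 10 uM ATP and stopped with EDTA-containing bead buffer for AlphaScreen detection.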
For orientation: Alpha assays give light when donor and acceptor beads are brought close together.

Assay [5] concerns the target 3',5'-cyclic-AMP phosphodiesterase 4B (Homo sapiens) (UniProt Q07343). As to the kind of experiment: qHTS Assay for Inhibitors of PDE-IV (AID 607; active means well fitted activation curve with a large enough effect in the main read-out, with a control signal flat, not every such curve was filed as active). In a few lines: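 Cell-based read-out of cAMP via a modified cyclic nucleotide-gated channel and membrane potential dye (535/590 nm) in HEK293 cells expressing PDE4 endogenously. Compounds tested up to 22.9 uM final; 100 uM RO 20-1724 reference.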
A general note: Quantitative high-throughput screening tests each substance at several concentrations.

The nature of assay [6]: AP1 Signaling Pathway (AID 357).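 Further: ME-180 reporter cells stimulated with EGF at its EC50 level.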 A digest of the protocol:
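In this screen, ME-180 cells in Opti-MEM with 0.5% dialyzed FBS received EC50 EGF and compound titrations for 5 h. AP-1 reporter beta-lactamase was detected via CCF4 ratio, giving AC50 for positive and negative modulators.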

Assay [7] is described as follows: Stat Signaling Pathway (AID 446).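 Further: ME-180 cervical cancer cells given 40 pM IL-6 alongside compound; SIE-controlled beta-lactamase reporter measured as 460/530 nm FRET emission ratio.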 In a few lines: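 Reporter line: ME-180 cervical carcinoma, SIE-beta-lactamase. Treatment: compound with 40 pM IL-6, 5 hrs, 37 C, in low-serum OPTI-MEM with 10 mM HEPES pH 7.3. Detection: 460/530 nm fluorescence.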
Assay [8] in a line: Cell Viability - BJ (AID 421; calls by dose curve;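 further: potency means the concentration at half of the fitted maximal effect; cells exposed to compound for 40 hours at 37 °C before readout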). The settings on record: BJ fibroblast viability, qHTS. In a few lines: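 Cytotoxicity as drop in intracellular ATP (CellTiter-Glo, 20 min RT) after 40 hr compound exposure of BJ fibroblasts at 37 °C. Titrations scaled between DMSO and 100 uM tamoxifen, Hill-fitted for AC50.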
Assay [9] can be described thus: Cell Viability - Jurkat (AID 426;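 active means dose-dependent loss of cell ATP signal giving a full or clear fitted curve, ranked by lower potency value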; further: potency means the concentration at half of the fitted maximal effect). The settings on record: qHTS. A digest of the protocol:
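qHTS, 1536-well; Jurkat E6-1, 5000 cells/well, complete medium; cpd 40 hr, 37 °C; CellTiter-Glo 20 min RT; luminescence. AC50 by Hill fit.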

Assay [10] in a line: Cell Viability - Hek293 (AID 427;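 active means compounds whose dose-response curve shows a full or clear partial loss of cell viability, called from curve shape rather than a numeric limit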;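 further: potency means the concentration at half of the fitted maximal effect; cells exposed to compound for 40 hours at 37 °C before reading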). The settings on record: qHTS. A digest of the protocol:
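Luminescent ATP content (CellTiter-Glo, 20 min at room temperature) was measured after a 40 hr, 37 °C compound exposure of HEK293 cells. AC50 values came from Hill-equation fits of qHTS concentration-response data normalized to DMSO and 100 uM tamoxifen.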

A short description of assay [11]: Cell Viability - HepG2 (AID 433; calls by dose curve;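 further: potency means the concentration at half of the fitted maximal effect; potency for ATP loss meaning cytotoxicity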). To be noted: qHTS. In a few lines:
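HepG2 hepatocellular carcinoma cells (1500/well) were treated with compounds for 40 h at 37 °C in complete medium; intracellular ATP was read by CellTiter-Glo luminescence. Data were normalized to DMSO and 100 uM tamoxifen, and AC50 came from Hill fits.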

Assay [12] in a line: Cell Viability - SK-N-SH (AID 435; calls by dose curve;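 further: potency means the concentration at half of the fitted maximal effect; compound exposure lasted 40 h at 37 °C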). The settings on record: SK-N-SH neuroblastoma cell viability qHTS. In a few lines:
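SK-N-SH human neuroblastoma cells (1500/well) were exposed to compounds in complete medium for 40 h at 37 °C, and intracellular ATP was then measured by CellTiter-Glo luminescence. AC50 was taken from Hill fits, normalized to DMSO and 100 uM tamoxifen.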

The nature of assay [13]: Cell Viability - N2a (AID 540; active means well fitted curve in the direction sought with a large enough effect; an effect the other way counts as inactive or inconclusive; further: nearly all actives have a fitted effect of over 45% in size; further: potency means the concentration at half of the fitted maximal effect). To be noted: N2a mouse neuroblastoma cell viability; activity change, negative = cytotoxicity: at 92.2 µM (top of the series). In a few lines:
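Luminescent ATP signal (CellTiter-Glo, 20 min at room temperature) served as the viability read-out after N2a cells were treated with compounds for 40 hours at 37 °C. Concentration-response data were fitted to the Hill equation for AC50.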

Assay [14] is described as follows: Cell Viability - NIH 3T3 (AID 541; active means well fitted curve in the direction sought with a large enough effect; an effect the other way counts as inactive or inconclusive; further: nearly all actives have a fitted effect of over 25% in size; further: potency means the concentration at half of the fitted maximal effect). A digest of the protocol: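 Luminescent ATP signal (CellTiter-Glo) served as the viability read-out after NIH 3T3 cells were exposed to compounds over a concentration range for 40 hr at 37 °C. Hill-equation modelling of concentration-response data gave AC50.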
Assay [15] in a line: Cell Viability - HUV-EC-C (AID 542; active means well fitted curve in the direction sought with a large enough effect; an effect the other way counts as inactive or inconclusive; further: nearly all actives have a fitted effect of over 35% in size; further: potency means the concentration at half of the fitted maximal effect). In a few lines: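 qHTS cytotoxicity: HUV-EC-C, 1000 cells/well, 5 hr settle, compound 40 hr 37 °C, CellTiter-Glo, luminescence. AC50 via Hill equation.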
Assay [16] can be described thus: Cell Viability - H-4-II-E (AID 543; active means well fitted curve in the direction sought with a large enough effect; an effect the other way counts as inactive or inconclusive; further: nearly all actives have a fitted effect of over 35% in size; further: potency means the concentration at half of the fitted maximal effect). In a few lines: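 Luminescent ATP signal (CellTiter-Glo) served as the viability read-out, with cytotoxicity seen as a concentration-dependent ATP drop. Cells were treated for 40 hours in complete medium. AC50 values derive from Hill-equation modelling.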
Assay [17] can be described thus: Cell Viability - SH-SY5Y (AID 544; active means well fitted curve in the direction sought with a large enough effect; an effect the other way counts as inactive or inconclusive; further: nearly all actives have a fitted effect of over 55% in size; further: potency means the concentration at half of the fitted maximal effect). In a few lines: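 Luminescent ATP read-out (CellTiter-Glo) measures loss of viable SH-SY5Y neuroblastoma cells after 40 hr compound exposure at 37 °C. AC50 values derive from standard Hill modelling of qHTS concentration-response data.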
Assay [18] in a line: Cell Viability - Renal Proximal Tubule (AID 545; active means well fitted curve in the direction sought with a large enough effect; an effect the other way counts as inactive or inconclusive; further: nearly all actives have a fitted effect of over 40% in size; further: potency means the concentration at half of the fitted maximal effect). In a few lines:
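Primary rat renal proximal tubule cells (1000/well) were treated with compounds for 40 hr at 37 °C in complete medium. Intracellular ATP was measured by CellTiter-Glo luminescence, and AC50 values came from Hill-equation fits of concentration-response data.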

The nature of assay [19]: Cell Viability - Mesenchymal (AID 546; active means well fitted curve in the direction sought with a large enough effect; an effect the other way counts as inactive or inconclusive;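 further: cells exposed to compound for 40 hours before reading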; further: potency means the concentration at half of the fitted maximal effect). In a few lines:
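AC50 values reflect the drop in intracellular ATP in a human kidney mesenchymal line derived from normal glomeruli. Treatment lasts 40 hr at 37 °C in complete medium, and the signal comes from CellTiter-Glo luminescence.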

Glucocorticoid receptor (Homo sapiens), sequence (P04150 whole entry, looked up, the tested form may be a part): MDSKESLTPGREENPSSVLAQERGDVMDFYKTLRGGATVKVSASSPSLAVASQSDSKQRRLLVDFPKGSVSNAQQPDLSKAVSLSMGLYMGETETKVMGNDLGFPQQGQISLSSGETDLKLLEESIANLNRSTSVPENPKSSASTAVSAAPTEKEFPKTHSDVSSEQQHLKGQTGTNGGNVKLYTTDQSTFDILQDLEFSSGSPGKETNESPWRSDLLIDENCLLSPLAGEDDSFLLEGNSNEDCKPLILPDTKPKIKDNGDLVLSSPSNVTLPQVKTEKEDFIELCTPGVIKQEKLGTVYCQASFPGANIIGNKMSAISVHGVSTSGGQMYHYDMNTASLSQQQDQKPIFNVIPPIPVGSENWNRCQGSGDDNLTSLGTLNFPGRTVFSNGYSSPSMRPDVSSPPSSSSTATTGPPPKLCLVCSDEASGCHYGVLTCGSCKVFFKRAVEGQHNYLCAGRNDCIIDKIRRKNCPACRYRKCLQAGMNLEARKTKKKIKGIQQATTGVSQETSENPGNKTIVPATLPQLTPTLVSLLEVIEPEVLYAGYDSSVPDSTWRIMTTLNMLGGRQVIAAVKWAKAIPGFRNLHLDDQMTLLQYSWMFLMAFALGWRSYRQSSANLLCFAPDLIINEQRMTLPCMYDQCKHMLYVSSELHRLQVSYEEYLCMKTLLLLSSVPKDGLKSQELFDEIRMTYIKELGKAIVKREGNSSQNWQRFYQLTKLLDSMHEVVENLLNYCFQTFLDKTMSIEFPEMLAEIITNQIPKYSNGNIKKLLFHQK
Cytochrome P450 1A2 (Homo sapiens), sequence (P05177 whole entry, looked up): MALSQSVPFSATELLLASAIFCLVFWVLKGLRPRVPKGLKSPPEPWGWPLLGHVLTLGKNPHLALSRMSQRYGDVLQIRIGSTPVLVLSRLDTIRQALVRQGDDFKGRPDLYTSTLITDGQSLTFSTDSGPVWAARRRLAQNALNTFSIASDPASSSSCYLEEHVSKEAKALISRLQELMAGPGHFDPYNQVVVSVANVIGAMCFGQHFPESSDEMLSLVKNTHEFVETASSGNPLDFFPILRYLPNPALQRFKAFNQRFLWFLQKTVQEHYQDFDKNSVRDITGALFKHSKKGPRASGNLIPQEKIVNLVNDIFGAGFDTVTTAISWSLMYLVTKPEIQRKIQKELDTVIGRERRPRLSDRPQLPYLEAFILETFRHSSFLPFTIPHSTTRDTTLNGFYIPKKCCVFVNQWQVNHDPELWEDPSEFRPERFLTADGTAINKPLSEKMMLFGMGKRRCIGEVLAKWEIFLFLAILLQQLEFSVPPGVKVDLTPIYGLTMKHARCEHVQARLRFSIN
3',5'-cyclic-AMP phosphodiesterase 4B (Homo sapiens), sequence (Q07343 whole entry, looked up): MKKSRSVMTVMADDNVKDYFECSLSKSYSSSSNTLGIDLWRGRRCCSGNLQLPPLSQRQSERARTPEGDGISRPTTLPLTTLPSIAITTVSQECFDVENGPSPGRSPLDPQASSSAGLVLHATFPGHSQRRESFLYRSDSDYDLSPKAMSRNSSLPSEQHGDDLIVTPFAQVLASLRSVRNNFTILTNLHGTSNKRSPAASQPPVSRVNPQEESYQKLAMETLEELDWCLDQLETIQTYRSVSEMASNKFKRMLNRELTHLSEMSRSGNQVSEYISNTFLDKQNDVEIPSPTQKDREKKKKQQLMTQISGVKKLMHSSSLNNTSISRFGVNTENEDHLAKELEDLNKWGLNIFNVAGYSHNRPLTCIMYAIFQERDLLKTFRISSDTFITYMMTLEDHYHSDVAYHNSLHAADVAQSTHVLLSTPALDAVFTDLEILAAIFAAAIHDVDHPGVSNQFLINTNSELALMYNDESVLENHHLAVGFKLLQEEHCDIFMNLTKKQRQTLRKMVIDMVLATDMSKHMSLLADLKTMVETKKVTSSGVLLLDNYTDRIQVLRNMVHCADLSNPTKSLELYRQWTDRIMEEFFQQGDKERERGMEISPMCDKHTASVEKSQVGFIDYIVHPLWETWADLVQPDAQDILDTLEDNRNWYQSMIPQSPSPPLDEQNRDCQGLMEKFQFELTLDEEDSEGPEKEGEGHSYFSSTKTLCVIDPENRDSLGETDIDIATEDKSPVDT

For `O=C(NCCO[N+](=O)[O-])c1cccnc1`, the Potency entry in assay [1] and in assay [4] was “inactive” each time. Also, the Potency in [2] and in [3] was > 46 µM in each case. Moreover, the call in [5] was inactive.
For `CC(C)(S)[C@@H](N)C(=O)O`, the compound was called inactive in assay [6] and in assay [7]. The Potency in assay [2] was > 20.6 µM.
As to `Cc1cccc(CN2CCN(C(c3ccccc3)c3ccc(Cl)cc3)CC2)c1` (configuration not stated), the call in assay [6] and in assay [7] was inactive. Moreover, in [2], the Potency was > 20.6 µM.
Turning to `CC(C)[N+]1(C)[C@@H]2CC[C@H]1CC(OC(=O)C(CO)c1ccccc1)C2` (some centres not stated), the compound was classed as inactive in assay [6] and in [7].
Consider `O=C(NCC1CCCCN1)c1cc(OCC(F)(F)F)ccc1OCC(F)(F)F` (configuration not stated), for which the call in assay [6] and in assay [7] was inactive.
For `CCN(CC)C(=S)SSC(=S)N(CC)CC`, the Potency in [1] was 6.31 µM (active) and 1.58 µM (active); in assay [2], > 46 µM and > 20.6 µM; in assay [3], > 46 µM and > 20.6 µM. Also, the Potency result in assay [4] is “inactive”. For the same compound, in [5], the call was inactive.
For the compound `COc1cc(OC)c(C(=O)CCCN2CCCC2)c(OC)c1`, the result in assay [6], in assay [7] and in [5] was inactive. The Potency in assay [2] and in assay [3] was > 20.6 µM in each case. In [4], the Potency result was “inactive”.
For the compound `CNC[C@H](O)c1ccc(O)c(O)c1`, the compound was called inactive in assay [6], in assay [7] and in assay [5]. For the same compound, in assay [4], the Potency result is “inactive”.
Turning to `CC(C)c1ccc2c(c1)c(SC(C)(C)C)c(CC(C)(C)C(=O)O)n2Cc1ccc(Cl)cc1`, the Potency is 25.1 µM (active) and 31.6 µM (active) in [1]; > 46 µM in [2]; > 46 µM in assay [3]. The Potency result in [4] was “inactive”. Besides, in assay [5], the call was inactive.
Turning to `CCOC(=O)C1=C(O)C(=O)N(Cc2ccccc2)C1`, the values for the Potency in [1], in [2] and in assay [3] were 1 µM (active), > 46 µM and > 46 µM, respectively.
In the case of `CC1Cc2ccccc2N1NC(=O)c1ccc(Cl)c(S(N)(=O)=O)c1` (configuration not stated), the call in assay [6] and in assay [7] was inactive.
Turning to `Nc1nc(Cl)nc2c1ncn2[C@H]1C[C@H](O)[C@@H](CO)O1`, the result in [6] and in assay [7] was inactive. In addition, in [2], the Potency is > 20.6 µM.
As to `COC(=O)[C@H](Cc1ccccc1)NC(=O)[C@@H](N)CC(=O)O` (H-Asp-Phe-OMe), the Potency in assay [8], in assay [9], in assay [10], in assay [11] and in assay [12] was > 92 µM each time. In addition, the Potency result in assay [4], in [13], in [14], in assay [15], in assay [16] and in [17] was “inactive” in each case. Moreover, the Potency entry in assay [18] and in [19] was “inactive” in each case.
`CN(C)c1ccc2nc3ccc(=[N+](C)C)cc-3sc2c1`: the Potency in assay [9] was 14.2 µM (active); in assay [10], 35.6 µM (active); in assay [11] it was 4.17 µM (active); in assay [12] it was 10.9 µM (active); in assay [13], 2.51 µM (active); in [14] it was 0.631 µM (active). Further, the Potency in assay [15] is 2.51 µM (active); in assay [16], 7.94 µM (active); in assay [17], 15.8 µM (active); in assay [18] it was 31.6 µM (active); in [19], 31.6 µM (active).
For the compound `CS(=O)(=O)OCCCCOS(C)(=O)=O`, the Potency in [8], in [9], in assay [10], in assay [11] and in [12] was > 92 µM throughout. The Potency entry in assay [4], in [13], in [14], in [15], in assay [16] and in assay [17] was “inactive” throughout. Also, the Potency entry in [18] and in assay [19] was “inactive” in each case.
As for `CC(=O)N1CCN(c2ccc(OC[C@H]3CO[C@](Cn4ccnc4)(c4ccc(Cl)cc4Cl)O3)cc2)CC1`, the Potency in assay [2] and in [3] was > 46 µM each time.
Take `Oc1ccc(OCc2ccccc2)cc1`: the Potency in [1] is 1.58 µM (active); in assay [2], > 20.6 µM; in assay [3] it was > 20.6 µM. Also, the result in assay [7] and in assay [5] was inactive. Further, in assay [4], the Potency entry is “inactive”.
For `CCCOc1ccc2nc(NC(=O)OC)[nH]c2c1`, the call in assay [6] and in assay [7] was inactive. Moreover, the Potency in assay [2] was > 20.6 µM.
Take `COC(=O)C1=C(C)NC(C)=C(C(=O)OC(C)C)C1c1cccc2nonc12` (configuration not stated): the results for the Potency in assay [1], in assay [2] and in [3] were 31.6 µM (active), > 46 µM and > 46 µM, respectively. The Potency entry in assay [4] is “inactive”.
Consider `CCN(CC)CCOc1ccc(Cc2ccccc2)cc1`, for which the Potency in [1] is 12.6 µM (active); in assay [2], > 46 µM; in assay [3] it was > 46 µM. In addition, in [4], the Potency entry was “inactive”.
Turning to `CN(C)CCCC1(c2ccc(F)cc2)OCc2cc(C#N)ccc21` (configuration not stated), the compound was called inactive in [6] and in assay [7]. Further, the Potency in [2] was > 20.6 µM.
Turning to `Nc1cc(C(Cl)=C(Cl)Cl)c(S(N)(=O)=O)cc1S(N)(=O)=O`, the outcome in assay [6], in [7] and in assay [5] was inactive. In addition, the Potency in assay [2] and in assay [3] was > 20.6 µM each time. Moreover, the Potency result in assay [4] is “inactive”.
As to `C[C@H](Cc1ccc(O)c(O)c1)[C@@H](C)Cc1ccc(O)c(O)c1`, the Potency in assay [1] is 31.6 µM (active); in assay [2], > 46 µM; in [3] it was > 46 µM. In assay [5], the call was inactive.
